Measured values reported in PubChem BioAssay AID1159580 (chemical genetic matrix, 2015).
Among all 5,500 compounds or so, about 2,000 (36%) were called active. Another 18% or so got no clear call; they are omitted. No stated cut-off is given here; in the data, active means normalized growth mostly below about 0.91 (no sharp cut-off); inconclusive means no clear call, values can overlap the other calls; inactive means mostly above about 0.92. The list shows a part of the results.

Assay: chemical genetic growth profiling, strain panel (AID 1159580);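 further: tested at 20 µM; growth read once vehicle control cultures reached saturation at 30 °C; 1 = growth at the plate median or of vehicle wells; lower values mean less growth of the strain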
Details: growth OD

Measured: normalized growth

CC1(C)C(C=C(Cl)Cl)C1C(=O)OC(C#N)c1cccc(Oc2ccccc2)c1 (stereo unspecified)
inactive: S. cerevisiae deletion strains, locus YAL013W, strain DEP1, hits give low values 0.996 | S. cerevisiae deletion strains, locus YBR021W, strain FUR4, hits give low values 0.962 | S. cerevisiae deletion strains, locus YBR229C, strain ROT2, hits give low values 0.986 | S. cerevisiae deletion strains, locus YCL029C, strain bik1, hits give low values 1.01 | S. cerevisiae deletion strains, locus YDL035C, strain GPR1, hits give low values 0.998 | S. cerevisiae deletion strains, locus YDL074C, strain BRE1, hits give low values 1.01 | S. cerevisiae deletion strains, locus YDL101C, strain DUN1, hits give low values 0.993 | S. cerevisiae deletion strains, locus YDL134C, strain PPH21, hits give low values 0.995 | S. cerevisiae deletion strains, locus YDL185W, strain tfp1, hits give low values 0.996 | S. cerevisiae deletion strains, locus YDL192W, strain arf1, hits give low values 1 | S. cerevisiae deletion strains, locus YDR101C, strain arx1, hits give low values 0.996 | S. cerevisiae deletion strains, locus YDR150W, strain NUM1, hits give low values 1 | S. cerevisiae deletion strains, locus YDR162C, strain NBP2, hits give low values 1.02 | S. cerevisiae deletion strains, locus YDR318W, strain mcm21, hits give low values 0.983 | S. cerevisiae deletion strains, locus YDR388W, hits give low values 1 | S. cerevisiae deletion strains, locus YDR502C, strain sam2, hits give low values 0.998 | S. cerevisiae deletion strains, locus YEL061C, strain CIN8, hits give low values 0.999 | S. cerevisiae deletion strains, locus YER110C, hits give low values 0.99 | S. cerevisiae deletion strains, locus YER155C, strain BEM2, hits give low values 0.999 | S. cerevisiae deletion strains, locus YER167W, strain BCK2, hits give low values 0.987 | S. cerevisiae deletion strains, locus YGL078C, strain dbp3, hits give low values 1 | S. cerevisiae deletion strains, locus YGL086W, strain mad1, hits give low values 0.954 | S. cerevisiae deletion strains, locus YGL248W, strain PDE1, hits give low values 0.983 | S. cerevisiae deletion strains, locus YGR078C, strain PAC10, hits give low values 1.01 | S. cerevisiae deletion strains, locus YGR135W, strain pre9, hits give low values 0.992 | S. cerevisiae deletion strains, locus YGR229C, strain SMI1, hits give low values 1 | S. cerevisiae deletion strains, locus YGR252W, strain gcn5, hits give low values 0.95 | S. cerevisiae deletion strains, locus YHR030C, strain SLT2, hits give low values 0.99 | S. cerevisiae deletion strains, locus YHR079C, strain IRE1 (second series), hits give low values 1 | S. cerevisiae deletion strains, locus YHR094C, strain hxt1, hits give low values 0.998 | S. cerevisiae deletion strains, locus YHR129C, strain ARP1, hits give low values 0.997 | S. cerevisiae deletion strains, locus YHR200W, strain rpn10, hits give low values 0.992 | S. cerevisiae deletion strains, locus YIL066C, strain RNR3, hits give low values 0.98 | S. cerevisiae deletion strains, locus YIL073C, strain SPO22, hits give low values 0.99 | S. cerevisiae deletion strains, locus YIL125W, strain kgd1, hits give low values 1.01 | S. cerevisiae deletion strains, locus YIR030C, strain dcg1, hits give low values 0.998 | S. cerevisiae deletion strains, locus YJL095W, strain BCK1, hits give low values 1.01 | S. cerevisiae deletion strains, locus YJL134W, strain LCB3, hits give low values 0.984 | S. cerevisiae deletion strains, locus YJL168C, strain set2, hits give low values 1 | S. cerevisiae deletion strains, locus YJL187C, strain SWE1 (second series), hits give low values 1 | S. cerevisiae deletion strains, locus YJR043C, strain POL32, hits give low values 0.987 | S. cerevisiae deletion strains, locus YJR075W, strain HOC1, hits give low values 0.998 | S. cerevisiae deletion strains, locus YKL009W, strain mrt4, hits give low values 0.96 | S. cerevisiae deletion strains, locus YKL068W, hits give low values 1 | S. cerevisiae deletion strains, locus YKL085W, strain MDH1 (second series), hits give low values 0.992 | S. cerevisiae deletion strains, locus YKL085W, strain MDH1, hits give low values 0.992 | S. cerevisiae deletion strains, locus YKL190W, strain CNB1, hits give low values 1 | S. cerevisiae deletion strains, locus YKR001C, strain vps1, hits give low values 0.976 | S. cerevisiae deletion strains, locus YLR039C, strain RIC1, hits give low values 0.969 | S. cerevisiae deletion strains, locus YLR058C, strain SHM2, hits give low values 0.993 | S. cerevisiae deletion strains, locus YLR102C, strain apc9, hits give low values 1 | S. cerevisiae deletion strains, locus YLR262C, strain YPT6, hits give low values 0.99 | S. cerevisiae deletion strains, locus YLR268W, strain sec22, hits give low values 1 | S. cerevisiae deletion strains, locus YLR330W, strain CHS5, hits give low values 0.995 | S. cerevisiae deletion strains, locus YLR342W, strain FKS1 (second series), hits give low values 0.951 | S. cerevisiae deletion strains, locus YLR371W, strain rom2, hits give low values 1 | S. cerevisiae deletion strains, locus YLR418C, strain cdc73, hits give low values 1.05 | S. cerevisiae deletion strains, locus YML016C, strain PPZ1, hits give low values 0.994 | S. cerevisiae deletion strains, locus YML032C, strain rad52, hits give low values 0.98 | S. cerevisiae deletion strains, locus YML124C, strain tub3, hits give low values 0.998 | S. cerevisiae deletion strains, locus YMR078C, strain ctf18, hits give low values 0.98 | S. cerevisiae deletion strains, locus YMR223W, strain ubp8, hits give low values 0.974 | S. cerevisiae deletion strains, locus YMR263W, strain SAP30, hits give low values 1.01 | S. cerevisiae deletion strains, locus YMR307W, strain GAS1, hits give low values 0.94 | S. cerevisiae deletion strains, locus YNL067W, strain RPL9B, hits give low values 1.01 | S. cerevisiae deletion strains, locus YNL128W, strain TEP1, hits give low values 1 | S. cerevisiae deletion strains, locus YNL153C, strain GIM3, hits give low values 1.01 | S. cerevisiae deletion strains, locus YNL233W, strain BNI4, hits give low values 1.01 | S. cerevisiae deletion strains, locus YNL250W, strain rad50, hits give low values 0.993 | S. cerevisiae deletion strains, locus YNL271C, strain bni1, hits give low values 0.998 | S. cerevisiae deletion strains, locus YNL298W, strain CLA4, hits give low values 0.964 | S. cerevisiae deletion strains, locus YNL307C, strain MCK1, hits give low values 0.991 | S. cerevisiae deletion strains, locus YNL322C, strain KRE1, hits give low values 0.994 | S. cerevisiae deletion strains, locus YNR052C, strain pop2, hits give low values 0.979 | S. cerevisiae deletion strains, locus YOL006C, strain TOP1, hits give low values 1.03 | S. cerevisiae deletion strains, locus YOL012C, strain htz1 1.96 | S. cerevisiae deletion strains, locus YOL147C, strain pex11, hits give low values 1.01 | S. cerevisiae deletion strains, locus YOR061W, strain CKA2, hits give low values 0.997 | S. cerevisiae deletion strains, locus YOR069W, strain VPS5, hits give low values 0.995 | S. cerevisiae deletion strains, locus YOR136W, strain idh2, hits give low values 1 | S. cerevisiae deletion strains, locus YOR144C, strain elg1, hits give low values 0.997 | S. cerevisiae deletion strains, locus YOR184W, strain ser1, hits give low values 0.983 | S. cerevisiae deletion strains, locus YOR316C, strain cot1, hits give low values 0.996 | S. cerevisiae deletion strains, locus YPL055C, strain LGE1, hits give low values 1.03 | S. cerevisiae deletion strains, locus YPL241C, strain CIN2, hits give low values 1 | S. cerevisiae deletion strains, locus YPR119W, strain clb2, hits give low values 1.01 | S. cerevisiae deletion strains, locus YPR141C, strain kar3, hits give low values 0.992 | S. cerevisiae deletion strains, locus YPR163C, strain tif3, hits give low values 1.01 | S. cerevisiae deletion strains, locus YPR167C, strain met16, hits give low values 0.99 | S. cerevisiae deletion strains, strain wtn01, hits give low values 0.991 | S. cerevisiae strains, strain wild type, hits give low values 1.01
